Cy5 interf NS3h = Cy5 fluorescence quenchers or enhancers, artefact control for HCV NS3 helicase inhibitor project, biochemical, ChemBridge library, Cy5 readout; AID 720488, 2013; fluorescence interference ratio at 100 µM; hit rate 6% among 16,000; Cy5-dT15 DNA with NS3h, fluorescence interference; actives lie on both sides; signal over control mean, under 1 quenches;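 active means compound fluorescence over control fluorescence at most 0.8, a quencher, or at least a set upper limit, an enhancer; inactive means ratio between 0.8 and the set upper limit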
HCV NS3h FP = HCV NS3 helicase inhibitors, primary screen, biochemical, fluorescence polarization, ChemBridge library. Hepatitis C virus NS3 helicase. hit rate 1.6% among 16,000. inhibition, % at 100 µM. NS3h Cy5-dT15 DNA binding;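 active means inhibition above the average over every tested compound plus 3 SD, cut at about 40% in these data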
NS3h confirm = HCV NS3 helicase inhibitors, retest, confirmation, biochemical, fluorescence polarization, ChemBridge library; shares compounds with HCV NS3h FP; NS3h binding to Cy5-dT15 DNA; inhibition, % at 100 µM; hit rate 20% among 240;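 active means percent inhibition of 50% or more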
SSB FP counter = E. coli SSB-DNA binding inhibitors, counter-screen for HCV NS3 helicase inhibitor project, biochemical, fluorescence polarization, selected ChemBridge compounds; shares compounds with HCV NS3h FP; E. coli SSB binding Cy5-dT15; inhibition, % at 100 µM; hit rate 40% among 240; AID 720486, 2013;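 active means inhibition of at least 50%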;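 further: displacers lower Cy5 polarization so higher inhibition means more SSB displaced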
Target sequence (P0AGE0 whole entry, looked up): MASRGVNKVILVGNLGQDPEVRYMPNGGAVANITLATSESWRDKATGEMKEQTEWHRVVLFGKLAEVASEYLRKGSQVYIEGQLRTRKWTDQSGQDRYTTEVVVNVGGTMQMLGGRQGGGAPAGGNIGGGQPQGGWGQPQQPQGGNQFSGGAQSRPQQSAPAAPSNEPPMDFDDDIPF
Cy5 SSB fluor CB = Cy5 fluorescence interference with SSB-bound oligo, artefact control for HCV NS3 helicase inhibitor project, biochemical, E. coli SSB, selected ChemBridge compounds; fluorescence interference ratio at 100 µM; AID 720487, 2013; hit rate 8% among 240; shares compounds with HCV NS3h FP; Cy5-dT15/E. coli SSB fluorescence interference; actives lie on both sides;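 active means fluorescence interference ratio at or above 1.2, signal boosting, or at or below 0.8, signal quenching; inactive means ratio between 0.8 and 1.2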
Cy5 interf conf = Cy5-DNA-NS3h complex fluorescence interference, confirmation, artefact control for HCV NS3 helicase inhibitor project, biochemical, ChemBridge library | fluorescence interference ratio at 100 µM, hits read low | shares compounds with HCV NS3h FP | hit rate 44% among 240 | Cy5-dT15 DNA/NS3h fluorescence interference counterscreen;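 active means fluorescence interference ratio at or below 0.8 quencher or at or above a set limitenhancer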
Large screens that a line does not name were inactive (follow-up assays come after a bar, where shown). Hits are enriched below; roughly 7.6% of the tested compounds scored in any of these assays.

O=C1/C(=C/C(Cl)=C/c2ccc([N+](=O)[O-])cc2)SC(=S)N1c1ccc(O)cc1	none
Cc1ccc2c(c1)NC(c1ccc(Cl)cc1Cl)C1=C(CC(C)(C)CC1=O)N2 (stereo not given)	none
CCOc1cc(/C=C2\C(=O)NN(c3ccc(Cl)c(Cl)c3)C2=O)ccc1OC(C)=O	none | NS3h confirm inactive | SSB FP counter inactive | Cy5 SSB fluor CB inactive | Cy5 interf conf inactive
CCOc1ccc(N2C(=O)NC(=O)/C(=C\c3ccc(-c4ccccc4C(=O)O)o3)C2=O)cc1	HCV NS3h FP 67 | NS3h confirm inactive | SSB FP counter inactive | Cy5 SSB fluor CB inactive | Cy5 interf conf inactive
CCC1=NN2C(=N)/C(=C/c3ccc(Br)cc3)C(=O)N=C2S1	none
CC(=O)Nc1ccc(N2C(=O)/C(=C/c3ccc([N+](=O)[O-])cc3)C=C2c2ccccc2)cc1	Cy5 interf NS3h 1.4 | NS3h confirm inactive | SSB FP counter inactive | Cy5 SSB fluor CB inactive | Cy5 interf conf inactive
O=C(O)c1cc(-c2ccc(/C=C3/Sc4ccccc4C3=O)o2)ccc1O	HCV NS3h FP 110 | NS3h confirm 61 | SSB FP counter 102 | Cy5 SSB fluor CB inactive | Cy5 interf conf 0.69
Cc1ccc(S(=O)(=O)N(CC(C)C)CC(C)C)cc1	none
COc1ccc(O)c(-c2cc(-c3ccccc3C)[nH]n2)c1	none
O=C(c1ccccc1)N1CCCC2CCCCC21 (stereo not given)	none
O=C1C(C23CC4CC(CC(C4)C2)C3)C(=O)N(c2ccccc2)N1c1ccccc1	none
O=C1NC(=O)C(=Cc2cc(Br)ccc2OCc2cccc3ccccc23)C(=O)N1	HCV NS3h FP 48 | NS3h confirm inactive | SSB FP counter 72 | Cy5 SSB fluor CB inactive | Cy5 interf conf inactive
CC(NC(=O)c1cccc2ccccc12)C(=O)O (stereo not given)	none
Cc1ccc([N+](=O)[O-])cc1S(=O)(=O)N1CCOCC1	none
CCOc1ccc(-c2nn(-c3ccccc3)cc2/C=C2\SC(=S)N(CCOC)C2=O)cc1	none
COc1ccc(/C=C(\NC(=O)c2ccc(Cl)cc2)C(=O)NCCCN2CCOCC2)cc1OC	none
OCc1cn(-c2ccccc2)nc1-c1ccccc1	none
CCCc1c(O)nc(SCCN2CCOCC2)n(-c2ccccc2)c1=O	none
N=C1S/C(=C\c2ccc(-c3cccc(C(=O)O)c3)o2)C(=O)N1c1ccc2c(c1)OCO2	HCV NS3h FP 71 | NS3h confirm inactive | SSB FP counter 107 | Cy5 SSB fluor CB inactive | Cy5 interf conf inactive
CCOc1ccc(N2C(=O)NC(=O)/C(=C\c3ccc(-c4ccc([N+](=O)[O-])cc4OC)o3)C2=O)cc1	none
Cc1[nH]c2ccccc2c1/C=N\Nc1ccc([N+](=O)[O-])cc1	none
COc1cc(C=Nc2ccc(Cl)c([N+](=O)[O-])c2)ccc1OC(C)=O	none
COc1ccc(-n2c(C)ccc2C)c(N)c1	none
C=C(C)Cn1c(-c2ccncc2)n[nH]c1=S	none
O=C(C=C(O)c1ccc(F)cc1)C(F)(F)F	none
O=[N+]([O-])c1ccc(Oc2ccc(S(=O)(=O)N3CCOCC3)cc2)cc1	none
COc1ccccc1N1C(=O)NC(=O)/C(=C\c2ccc(O)c(O)c2)C1=O	HCV NS3h FP 44 | NS3h confirm inactive | SSB FP counter inactive | Cy5 SSB fluor CB inactive | Cy5 interf conf inactive
COc1ccc(C(=O)Nc2cc(C)nc3ccccc23)cc1OC	none
CCC1=NN2C(=N)/C(=C/c3ccc(-c4cccc(C(=O)O)c4)o3)C(=O)N=C2S1	HCV NS3h FP 52 | NS3h confirm inactive | SSB FP counter 87 | Cy5 SSB fluor CB inactive | Cy5 interf conf inactive
CCOC(=O)c1c(NC(=S)NC(C)=O)sc2c1CCC2	none
O=C(NC(=S)Nc1ccc2oc(-c3ccc(Cl)c(Cl)c3)nc2c1)c1ccccc1	Cy5 interf NS3h 1.2, HCV NS3h FP 102 | NS3h confirm inactive | SSB FP counter inactive | Cy5 SSB fluor CB inactive | Cy5 interf conf 0.8
C=CCNC1=C(Cl)C(=O)N(c2cccc(Cl)c2Cl)C1=O	none

Assay outcomes deposited in PubChem BioAssay by Milwaukee Institute for Drug Discovery.
